Data reported in PubChem BioAssay AID602476 (National Center for Advancing Translational Sciences (NCATS), 2012).
Records with an inconclusive call do not appear. Active and inactive are the calls of the source. Calls come from the whole dose curve; as a rule, active = well fitted activation curve with a large enough effect; inconclusive = small, poorly fitted or top-dose-only effect; inactive = flat fitted curve, though single readings scatter.

Assay: FLuc inhibitory activity for the follow-up compounds in a cell-based translational read-through assay
Details: GripTite 293 FLucUGA read-through, luminescence, 48 h; series mostly up to 38.3 µM; activation (read-through/stabilization): at the top concentration
Text: NCGC Assay Overview: Firefly (Photinus pyralis) luciferase is one of the most commonly used transcriptional reporters. It is considered one of the more dynamically responsive reporters - that is, responsive to changes in reporter transcription - as it requires no post-translational modifications and is enzymatically active directly after protein synthesis (Wood, 1998). With no endogenous expression in mammalian cells and without the requirement of external excitation, it offers very little background signal, thus generally providing excellent signal to background for most assays. Previous profiling work to determine the prevalence of compounds that affect FLuc enzymatic activity (PubChem AID 411) identified that ~3% of the MLSMR library (then at ~72K) inhibited FLuc (Auld et al., 2008). […] Of the compounds identified in this profile that inhibited FLuc, 151 compounds were selected for further analysis, in an effort to better understand their mode of inhibiting FLuc. The assay described here was to determine the activity of the compounds in a cell-based firefly luciferase reporter gene assay originally designed to identify compounds that enchanced translational read-through of a FLuc cDNA that contained a premature stop codon (Auld et al., 2009; Auld et al., 2010). Compounds that enhance translational read-through or compounds that stabilize FLuc intracellularly are identified as active compounds in the assay.
NCGC Assay Protocol Summary: Reagents: Transient transfection of FlucUGA construct: TransFast Transfection Reagent (Promega #E2431); FLucUGA construct (refer to Auld et al., 2009) #GripTite 293 MSR Cell Line (Invitrogen #R795-07) #Complete growth media: DMEM (Invitrogen #11965), 10% HIFBS, 0.1mM MEM NEAA, 5mL/L pen-strep (of 5000U/mL stock), 600ug/mL Geneticin #Assay media: DMEM without phenol red (Invitrogen #21063), 5% charcoal-stripped HIFBS (Hyclone #SH30071.03), 0.1mM MEM NEAA In-house detection reagent: 300mM Tris-HCl, 300mM Trizma base, 300mM MgCl, 1% Triton-X100, 5mM DTT, 500uM Coenzyme A trilithium salt (Sigma #C3019),450uM ATP (Sigma #A7699), 1mM D-luciferin sodium salt monohydrate (Biosynth #L8240) Control compounds used were two known firefly luciferase inhibitors (3-(5-(3-chlorophenyl)-1,2,4-oxadiazol-3-yl)benzoic acid and 5-(2-fluorophenyl)-3-phenyl-1,2,4-oxadiazole), and DMSO. Assay Summary: Transient transfection of FlucUGA construct: Day 1: GripTite cells were plated in T175 flasks at a density of 1.75 x 10^7 cells/T175 flask in complete growth media without Geneticin and allowed to grow ON in a 37 degrees Celsius incubator. Day 2: Cells in T175 flask were transfected - with 10ug of DNA and 30uL Transfast in 12mL complete growth media without serum and without Geneticin for 4 hours at 37 degrees Celsius. After incubation, cells were trypsinized, spun down, and resuspended to a concentration of 3.3 x 10^5 cells/mL in assay media. 6uL of cells in assay buffer were dispensed at 2000cells/well (3.3 x 10^5 cells/mL) into Greiner solid-white TC-treated 1536-well plates using a Multidrop Combi (Thermo Fisher Scientific). Plates were incubated for one hour at 37 degree Celsius, 95% humidity, 5% CO2. These assay plates were then treated with 23nL of compound or DMSO using a Kalypsys pin tool, which allows for delivery of a 12-point titration of each compound to the assay plate, with a final compound concentration ranging from approximately ~38uM to 0.2nM. Assay plates were then incubated for 48 hours. After incubation, plates were washed three times with DPBS (7uL/well). After the third wash, 6uL of DPBS was added to each well. 3uL of 3X luciferase detection reagent was then added to each well using a flying reagent dispenser (FRD). After a 15 minute incubation to allow for cell lysis, luciferase activity was measured using a ViewLux CCD imager (PerkinElmer), with an average exposure time of 2-12 seconds.

SMILES	activation (read-through/stabilization)	Potency
CC(=O)Oc1ccc(C(=O)Nc2ccccc2C(=O)Nc2ccc(C(=O)O)cc2)cc1	1.96% (inactive)	
O=C(O)c1cccc(NC(=O)c2ccc(Cl)c(S(=O)(=O)N3CCCCCC3)c2)c1		711 nM (active)
O=C(Nc1ccccc1C(=O)O)c1cccc(NC(=O)c2ccc(Br)o2)c1	-0.434% (inactive)	
COc1cc(C(=O)Nc2cc(C)c(O)c(-c3nc4ccccc4s3)c2)cc(OC)c1OC	6.27% (inactive)	
c1ccc2sc(-c3ccc4c(c3)OCO4)nc2c1		1260 nM (active)
Nc1ccc2nc(-c3ccccc3)sc2c1		4000 nM (active)
CCCC(=O)Nc1nc2ccc(OCC)cc2s1		12600 nM (active)
O=C(Nc1ccccc1-c1nc2ccccc2s1)c1cccnc1	6.24% (inactive)	
Nc1ccc(-c2nc3ccc(C(=O)O)cc3s2)cc1		283 nM (active)
COc1cccc(OC)c1C(=O)Nc1cccc(C(=O)Nc2cccc(C(=O)O)c2)c1	4.55% (inactive)	
O=C(O)c1cccc(NC(=O)c2cccc(S(=O)(=O)N3CCc4ccccc4C3)c2)c1	12.2% (inactive)	
O=C(Nc1ccccc1C(=O)O)c1cccc(C(=O)Nc2ccccc2C(=O)O)c1	-0.133% (inactive)	
CC(C)C(=O)Nc1cccc(C(=O)Nc2ccccc2C(=O)O)c1	-3.96% (inactive)	
COc1c(C)cccc1C(=O)Nc1ccc(-c2nc3ccccc3s2)c(Cl)c1	3.17% (inactive)	
CN(C)S(=O)(=O)c1ccc(C(=O)Nc2ccccc2C(=O)O)cc1	-3.39% (inactive)	
Cc1ccc2nc(-c3ccc(N)cc3)sc2c1		40 nM (active)
